Test results: PubChem BioAssay (NCATS)
Records with an inconclusive call do not appear. A number with no mark means an inactive call. Activity calls are given as the source filed them. Calls follow the shape of the dose curve; as a rule, active = well fitted cell-killing curve with a large enough effect; inconclusive = small, poorly fitted or top-dose-only effect; inactive = flat fitted curve, though single readings scatter.

assay: Cell Viability - LYMP2-010 (AID 981); conditions: LYMP2-010 lymphoblastoid cell viability, qHTS; series mostly up to 92.2 µM; activity, negative = cytotoxicity: at the top concentration; also: nearly all actives have a fitted effect of over 55% in size
Source text: NIH Chemical Genomics Center [NCGC]
NIH Molecular Libraries Screening Centers Network [MLSCN]
National Institutes of Environmental Health Sciences [NIEHS]
National Toxicology Program [NTP]
We have developed a 1536-well cell-based assay for quantitative high throughput screening (qHTS) against a number of cell lines to determine in vitro cytotoxicity of small molecules. This particular assay uses a human lymphoblastoid cell line (LYMP2-010) purchased from Coriell Institute for Medical Research.
NCGC Assay Protocol Summary:
The CellTiter-Glo luminescent cell viability assay (Promega) is a homogeneous method to measure the number of viable cells in culture. The end point readout of this assay is based on quantitation of intracellular ATP, an indicator of metabolic activity, using the luciferase reaction. Luciferase catalyzes the oxidation of beetle Luciferin to oxyluciferin and light in the presence of ATP. The luminescent signal is proportional to amount of ATP present.
Using the CellTiter-Glo luminescent cell viability assay, the amount of cellular ATP was measured in the lymphoblastoid cell line with complete culture medium following compound treatment for 24 hours. The assay was performed in opaque white Kalypsys 1536-well plates. In the screen, tetraoctylammonium bromide was used as positive control. Library compounds were measured for their ability to cause acute toxicity in the cell line, as reflected by a decrease in intracellular ATP levels, in a concentration-dependent manner. […] AC50 values were determined from concentration-response data modeled with the standard Hill equation.
qHTS protocol for CellTiter Glo lymphoblastoid cellular assay
[Step] [Parameter] [Value] [Description]
1. Reagent; 5 uL; 2500 lymphoblastoid cells/well
2. Time; 5 hr; 37 C incubation
4. Controls; 23 nL; Tetraoctylammonium bromide 6.4pM to 92 uM
5. Time; 24 hr; 37 C incubation
6. Reagent; 5 uL; CellTiter Glo reagent
7. Time; 30 min; Room Temperature
8. Detection; Luminescence; Viewlux plate reader
Keywords: cell viability, cytotoxicity, lymphoblastoid cell line, luminescence, NTPHTS, NTPHTS_NCGC, NIEHS, DSSTox, MLSMR, MLSCN, NIH Roadmap, qHTS, NCGC
% is scaled to controls: 0 for no effect and ±100 for the full control effect; potency is read from the fitted curve at half-maximal effect.

Compound | activity, negative = cytotoxicity | Potency
Nc1cccc2ccccc12 | -29.3% | 
OCC(Cl)CCl (stereo not given) | -26.6% | 
Clc1ccccc1 | -3.57% | 
Cc1cc(-c2cc(C)c(N)c(C)c2)cc(C)c1N | -16.6% | 
CCCCCC[N+](=O)[O-] | -11.8% | 
Cc1ccc(N)c(N)c1 |  | 12.6 µM (active)
N#CC(Br)Br |  | 50.1 µM (active)
Clc1ccc(C(Cl)(Cl)Cl)cc1Cl | 3.55% | 
O=C(Cc1ccccc1)OCc1ccccc1 | -6.21% | 
CC(C)OC(=O)Cc1ccccc1 | -13.1% | 
CN(C)C(=O)Nc1cccc(C(F)(F)F)c1 | -12.4% | 
N#CCCCCC#N | -2.95% | 
Cc1cnc[nH]1 | 1.5% | 
CCN(CC)CCO | -25.8% | 
Nc1ccc2ccccc2c1 | -1.97% | 
[O-][Cl+2]([O-])O | -18.4% | 
CC(C)(COCC1CO1)COCC1CO1 (stereo not given) | -14.3% | 
OCCOCCO | -7.89% | 
CCOC(=O)C1OC1(C)c1ccccc1 (stereo not given) | -15.3% | 
O=C(O)C(Br)CBr (stereo not given) | -19.8% | 

Compound | activity, negative = cytotoxicity | Potency
O=[N+]([O-])c1ccc(O)c([N+](=O)[O-])c1 | -5.29% | 
Cl/C=C\Cl | -5.13% | 
O=C(O)CBr | -1.57% | 
Clc1ccc(C(Cl)(Cl)Cl)c(Cl)c1 | -5.1% | 
[O-][Cl+]O | -16.5% | 
CN=C=O | -15.1% | 
O=C(O)C(Br)Br | -27.9% | 
C=C(Cl)CCl | -6% | 
O=[N+]([O-])c1ccc(Cl)c(Cl)c1Cl | -2.32% | 
CCOC(=O)CC(SP(=O)(OC)OC)C(=O)OCC (stereo not given) | -10% | 
CC1CC(=O)O1 (stereo not given) | -4.73% | 
O=C(O)C(Cl)Br (stereo not given) | -9.29% | 
O=[N+]([O-])c1ccc(Cl)cc1 | -3.62% | 
C1CC2OC2CC1C1CO1 (stereo not given) | -4.75% | 
CCNCC | -0.367% | 
O=S(=O)(O)F | -18.9% | 
O=[N+]([O-])c1ccc2c3c(cccc13)CC2 | 2.51% | 
Nc1ccc(-c2ccc(N)cc2)cc1 | -8.83% | 
O=[N+]([O-])c1cc(Cl)c(Cl)cc1Cl | -8.31% | 
Nc1ncc([N+](=O)[O-])s1 | -2.71% | 
